The list is not random: actives were taken first. Their share in the collection is about 3.5%.
MITF primary: human MITF inhibition, primary screen | O75030 | AlphaScreen MITF homodimerization, bead proximity signal | inhibition, % at 2.6 µM | 0.91% of 650,000 active; in the data active = inhibition above about 50%;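 note: 0% = vehicle wells with protein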
GPR151 ag: activates the human receptor GPR151; 1% of 650,000 active; activation, % at 11.2 µM; PathHunter beta-arrestin GPR151 cells, luminescence; Q8TDV0; in the data active = activation above about 4.9%;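 note: 0% = median of compound wells and 100% = cells with positive control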
Target sequence (Q8TDV0 whole entry, looked up): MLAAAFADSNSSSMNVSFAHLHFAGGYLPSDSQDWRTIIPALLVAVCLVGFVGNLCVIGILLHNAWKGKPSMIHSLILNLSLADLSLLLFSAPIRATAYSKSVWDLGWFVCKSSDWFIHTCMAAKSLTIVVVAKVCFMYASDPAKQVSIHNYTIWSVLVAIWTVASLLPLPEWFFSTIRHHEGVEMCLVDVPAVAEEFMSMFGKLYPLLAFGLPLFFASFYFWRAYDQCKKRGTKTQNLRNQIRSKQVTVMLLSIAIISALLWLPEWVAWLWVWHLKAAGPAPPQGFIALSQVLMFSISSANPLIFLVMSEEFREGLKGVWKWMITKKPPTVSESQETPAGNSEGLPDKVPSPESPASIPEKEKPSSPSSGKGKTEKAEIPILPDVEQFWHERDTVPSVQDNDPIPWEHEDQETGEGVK
FBW7 act: human FBW7 E3 ligase activation, primary screen; normalized activity (activation), % at 26.1 µM; 0.13% of 650,000 active; AlphaScreen FBW7–phospho-cyclin E peptide binding, activator screen; in the data active = normalized activity above about 1.9%;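 note: purified mutant Fbw7 with reduced substrate affinity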
TEAD-YAP inh: TEAD-YAP interaction inhibition. 1.4% of 640,000 active. AID 1259422. HEK-TIYL cells, TEAD-Gal4/YAP UAS-luciferase luminescence. inhibition, % at 9.12 µM; in the data active = inhibition above about 32%;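 note: 0% = median of test compound wells and 100% = reference inhibitor wells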
GPR151 confirm: human GPR151 activation, confirmation screen | activation, % at 11.2 µM | GPR151 PathHunter beta-arrestin cells, luminescence, 90 min; % of EA-reagent control over plate median | shares compounds with GPR151 ag | 6,700 tested, under 10 active;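 active = mean percent activation across replicates above the confirmation screen cutoff of 4.91%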
GPR119 ag: counter-screen for GPR151 activators: effect on human GPR119. shares compounds with GPR151 ag. GPR119 PathHunter beta-arrestin cells, luminescence, 90 min; 0 = compound-well median, 100 = enzyme-acceptor control. activation, % at 11.2 µM. 0.3% of 6,700 active;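 active = mean percent activation in the counterscreen above 29.09%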;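 note: counterscreen on off-target GPR119 to flag nonselective hits from the GPR151 activator screen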
An asterisk follows results filed as active.

O=C(Cc1cccs1)NCC1(c2ccc(F)cc2)CC1 was read as MITF primary -1, GPR151 ag 12*, FBW7 act 0, TEAD-YAP inh 1, GPR151 confirm 1 and GPR119 ag -5.
`CC(C)c1nnc(SCC(=O)NC(c2ccccc2)c2ccccc2)n1N` gave MITF primary 0, GPR151 ag 6.3*, FBW7 act 0, TEAD-YAP inh -8, GPR151 confirm 0 and GPR119 ag -7.
`Cc1ccccc1N=Cc1cccc([N+](=O)[O-])c1` gave MITF primary 9, GPR151 ag 1, FBW7 act 0 and TEAD-YAP inh 2.
`O=c1cc(-c2ccccc2[N+](=O)[O-])nc(-c2ccco2)o1` gave MITF primary -4, GPR151 ag 7.3*, FBW7 act 0, TEAD-YAP inh -1, GPR151 confirm 0 and GPR119 ag -2.
COc1ccc(CCN2C(=O)c3ccc(Oc4ccc(Nc5ncnc6ccccc56)cc4)cc3C2=O)cc1OC was read as MITF primary 18, GPR151 ag 6.6*, FBW7 act 0, TEAD-YAP inh 97*, GPR151 confirm 3 and GPR119 ag 26.
`O=C(CN1CCSCC1)N/N=C/c1ccc(C(F)(F)F)cc1` gave MITF primary 17, GPR151 ag 2, FBW7 act 0 and TEAD-YAP inh -12.
For O=C1C(=O)N(Cc2ccco2)C(=O)N1CC(=O)N1CCc2ccccc21 the results were MITF primary 18, GPR151 ag 0, FBW7 act 1 and TEAD-YAP inh -8.
N#Cc1ccccc1CSc1ncnc2sccc12 was read as MITF primary 4, GPR151 ag 5.1*, FBW7 act 0, TEAD-YAP inh 1, GPR151 confirm 1 and GPR119 ag 11.
For COc1ccccc1C1N(c2ccc(Cl)c(Cl)c2)C(=O)N2CCCN12 (stereo not drawn) the results were MITF primary 13, GPR151 ag 0, FBW7 act 0 and TEAD-YAP inh -15.
For COCCNc1ccnc2c(-c3ccccc3OC)cnn12 the results were MITF primary -4, GPR151 ag -2, FBW7 act 1 and TEAD-YAP inh -27.
O=C(Cc1ccccc1)Nc1cccc2ccccc12 was read as MITF primary 7, GPR151 ag 1, FBW7 act 0 and TEAD-YAP inh -9.
For COc1cc(-c2cnc3ccc(NCC4CC4)nn23)ccc1O the results were MITF primary -2, GPR151 ag -1, FBW7 act 0 and TEAD-YAP inh -4.
`COc1ccc(NC(=O)c2cc(-c3ccccc3)nc3ccc(C)cc23)cc1` gave MITF primary 15, GPR151 ag 0, FBW7 act 0 and TEAD-YAP inh 9.
Screening Cc1ccc(-c2noc(C3CCCN(S(=O)(=O)c4ccc5ccccc5c4)C3)n2)o1 (stereo not drawn) returned MITF primary -3, GPR151 ag 1, FBW7 act 0 and TEAD-YAP inh -2.
For Cc1ccccc1C(=O)CC(=O)c1ccccc1O the results were MITF primary 11, GPR151 ag -2, FBW7 act 0 and TEAD-YAP inh 1.
`O=C(NCCCn1ccnc1)c1cc2nc(-c3cccs3)cc(C(F)(F)F)n2n1` gave MITF primary 11, GPR151 ag 7.3*, FBW7 act 0, TEAD-YAP inh 2, GPR151 confirm 0 and GPR119 ag 12.
COc1ccc(Cl)cc1NC(=O)c1cc(S(=O)(=O)N2CCCCCC2)ccc1F was read as MITF primary -6, GPR151 ag 5.7*, FBW7 act 0, TEAD-YAP inh 2, GPR151 confirm 0 and GPR119 ag -9.
`Cc1[nH]c2ccc(CNC(=O)Nc3ccc(F)cc3F)cc2c1C` gave MITF primary 6, GPR151 ag 5.9*, FBW7 act 0, TEAD-YAP inh 6, GPR151 confirm -1 and GPR119 ag -6.
Screening COc1ccc(N2CCN(C(=O)C(c3ccccc3)c3ccccc3)CC2)nn1 returned MITF primary 7, GPR151 ag 5.7*, FBW7 act 0, TEAD-YAP inh 3, GPR151 confirm 1 and GPR119 ag 1.
COc1ccc(C(C)=O)cc1N1C(=O)C2C3C=CC(CC3)C2C1=O (stereo not drawn) was read as MITF primary 22, GPR151 ag 0, FBW7 act 0 and TEAD-YAP inh -2.

Compound activity as filed in PubChem.
